# Test results reported in PubChem BioAssay (NCI).
# This is part of a sample that, as a whole, favours compounds with a hit. Of some 83,000 tested, about 20% had one in any assay.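 Activity criterion: percent growth below 10, measured after cells in 96-well plates were exposed to a single compound concentration for 48 hours.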 A number with no mark means an inactive call. Active and inactive are the calls of the source.
# System: OVCAR-8 ovarian
# Assay: NCI-60 one-dose screen, 48 h (100 = growth as untreated, 0 = no growth, -100 = all killed)
# Conditions: 10 µM unless noted
row,SMILES,growth
1,O=S(=O)(c1ccccc1)N1CCCN(c2nc(-c3ccccc3)nc3nc(-c4ccccc4)oc23)CC1,104%
2,Clc1ccc(-c2cn3ccsc3n2)c(Cl)c1Cl,95.7%
3,O=C(CN1C(=O)/C(=C/c2ccco2)SC1=S)NCCc1c[nH]c2ccc(F)cc12,105%
4,COc1cc(C2C3=C(COC3=O)N(CCO)c3cc4c(cc32)OCCO4)cc(OC)c1OC (stereo not given),6.75% (active)
5,N/C(=N\c1nc2ccccc2s1)NC(=NC1CCCCC1)NC1CCCCC1,4.41% (active)
6,CC(O)c1ncc(/C=C2\SC(=S)N(Cc3ccccc3)C2=O)s1 (stereo not given),102%
7,COc1ccc2nc3ccccc3c(NCc3ccc(F)cc3)c2c1,19.4%
8,COc1cc(-c2cc(-c3ccc(Nc4ncnc5cc(Cl)ccc45)cc3)nc(N3CCN(C)CC3)n2)cc(OC)c1OC,35.1%
9,O=C(Nc1cccnc1Nc1ccc(Cl)cc1)c1cn(Cc2ccc(F)cc2)nn1,96.2%
10,N#Cc1c(NC(=O)c2cccs2)[n+]([O-])c2ccc(Cl)cc2[n+]1[O-],108%
11,CCOC(=O)/C=C/c1c(C)[nH]c(=O)[nH]c1=O,83.2%
12,COc1ccc(C2C3=C(COC3=O)N(CCO)c3cc4c(cc32)OCCO4)cc1OC (stereo not given),53.3%
13,CN1CCN(c2ccc3c(c2)nc(NNC(=O)c2cnccn2)c2cccn23)CC1,20.9%
14,C=CCOC(=O)C1=C(C)NC(=O)NC1c1c(Cl)n(C)c2ccccc12 (stereo not given),102%
15,COc1ccc(Cl)cc1Nc1nc(C(F)(F)F)ccc1C(=O)N/N=C/c1ccccc1Cl,11.2%
